In PubChem BioAssay (NCI) one finds growth data, which are given here for 40 molecules.

Molecules are shown by their SMILES. The panel holds about 83,000 compounds, 20% with a hit somewhere; the sample as a whole holds those more often.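 Interpretation: 100, growth as untreated; towards 0, rising growth inhibition; 0, no net growth; 0 to -100, cell death. Compounds scoring below 10 were considered active.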 Values without a mark were called inactive. Calls of active or inactive are those of the source.

For the test, the system named is MDA-MB-468 breast. Put plainly: NCI-60 one-dose screen, 48 h (100 = growth as untreated, 0 = no growth, -100 = all killed). The settings on record: 10 µM unless noted.
As to `Cc1ccc(NCCN(C)CC(C)O)c2c(=O)c3ccccc3sc12` (stereo not given), the growth was 13.5%. With `CC1(C)O[C@H]2OC3CCC(=O)CC3(O)[C@H]2O1` (stereo not given in full), the growth is 98.5%. As for `O=[N+]([O-])c1cccc(N=Cc2ccc3c(c2)OCO3)c1`, the figure is 103%; as for `N/C(=N\O)c1cn(C2OC(CO)C(O)C2O)c2ncnc(N)c12` (stereo not given), -23.4% (active). The figure for `O=C(OCCBr)c1ccc(Cl)c([N+](=O)[O-])c1` is -79.8% (active); for `CC(C)(C)c1nn(-c2ccccc2)c2c1C(=O)CSC(c1ccc3c(c1)OCO3)N2` (stereo not given) it is 120%; for `O=C(CNC1CCCCC1)Nc1ccc(-c2nc3ccccc3s2)cc1` it is 35.9%. The figure for `Cc1ccc(NC(=O)c2ccccc2Cl)cc1` is 114%; for `O=C(N/N=C/[C@H](O)[C@@H](O)[C@@H](O)[C@H](O)CO)c1ccc(NC(=O)c2cccnc2)cc1` it is 105%; for `CC1(C)Nc2cccc3c(N=Nc4ccc(N=Nc5ccccc5)c5ccccc45)ccc(c23)N1` it is 95.9%.

In the case of `CC(=O)OC1C=CC(OC(C)=O)O1` (stereo not given), the growth was 101%. The figure for `C#CC(=O)N(c1ccc(OC)cc1OC)C(C(=O)NCC(=O)OCC)c1cccs1` (stereo not given) is 20.2%; for `COc1cc(-c2nc3ccccc3s2)ccc1NC(=O)COc1ccc(Cl)cc1` it is 21.3%. Consider `CS(=O)(=O)Nc1cc(-c2ccc3ncc(C#N)c(NCc4ccccc4F)c3c2)cnc1Cl`, for which the growth is -16.8% (active). The figure for `CC(=O)c1c(C)[nH]c(-c2nc3ccc(N4CCN(C)CC4)cc3[nH]2)c1-c1ccc2c(c1)OCCO2` is 12.6%. Consider `CN1CCC(=C2c3ccccc3C=Cc3ccccc32)CC1`, for which the growth is 36%.

Regarding `CCN1C(=O)N(CC)C2C1NN=c1s/c(=C3\C(=O)N(C4CCCC4)c4ccccc43)c(=O)n12` (stereo not given), the growth was -43.2% (active). As for `CCCCCCNC(=O)Oc1ccc(/C(=C(/C)c2ccccc2)c2ccc(OCCN(C)C)cc2)cc1`, the figure is 71.5%. As for `CCCC(=O)Oc1ccc(/C(=C(\C)c2ccc(Cl)cc2)c2ccc(OCCN(CC)CC)cc2)cc1`, the figure is -64.1% (active); as for `C=CCn1c(C)nc2ccc(Nc3nc(Nc4ccc(F)cc4)nc4ccccc34)cc21`, 49.3%.

As for `Nc1c(C(=O)Nc2ccccc2)sc2nc3c(cc12)CN(C(=O)OCc1ccccc1)CC3`, the growth was 63.8%. As for `Nc1ccccc1NC(=O)c1ccc(CN2CCC/C(=C\c3ccccn3)C2=O)cc1`, the figure is -6.37% (active); as for `COc1ccc2c(c1)c(-c1cc(N)n3nc(-c4cn(C)c5ccc(OC)cc45)cc3n1)cn2C`, 142%. The figure for `N#Cc1nc(-c2cccc(Br)c2)cc(-c2ccc(Nc3nc(N4CCCCC4)nc(N4CCCCC4)n3)cc2)c1N` is -26.3% (active); for `CCN(CC)CCCNC(=O)c1ccc(N)cc1` it is 86.2%; for `COc1nc2c(c(=O)n1C)CN(c1ccccc1)C(=O)CN2C` it is 4.41% [100 µM] (active).

For the molecule `O=c1[nH]nc(-c2ccccc2)c2sc(NC(=S)Nc3ccc(Cl)cc3)nc12`, the growth is 95.6%. As for `OCCn1cccn1`, the figure is 103%; as for `CC1C(/C=N/Nc2ccccc2)C(C#N)(C#N)C1(C#N)C#N` (stereo not given), 91.3%. As for `CC(C)c1nc(N(C)S(C)(=O)=O)nc(-c2ccc(F)cc2)c1/C=C/[C@@H](O)C[C@@H](O)CC(=O)O`, the figure is 99.4%; as for `COc1ccc(-c2nc3cc(C(=O)NC4CCCCC4)ccc3n2C2CCCCC2)cc1`, 109%; as for `COc1ccc2[nH]c(C(=O)OCc3ccc4c(Cl)cc(Cl)c(O)c4n3)cc2c1`, -83.1% (active). The figure for `COc1ccc2cc(-c3ccc(C(=O)NN)c(C)n3)ccc2c1` is 106%; for `COC(=O)C1(C)CCC[C@]2(C)[C@H]3C[C@H]4C(C(C)C)=C[C@]3(CC[C@@H]12)[C@H]1[C@@H]4[C@@H](OC(=O)c2ccco2)CC[C@@H]1OC(=O)c1ccco1` (stereo not given in full) it is 102%; for `O=C1OCC2=C1C(c1cccc(F)c1)c1cc3c(cc1N2CCO)OCO3` (stereo not given) it is 8.27% (active). For the molecule `Cn1cnc(-c2cc3nccc(Oc4ccc(NC(=S)NC(=O)Cc5ccccc5)cc4F)c3s2)c1`, the growth was 103%. As for `O=C(Nc1cccc2c1C(=O)c1cccc(NC(=O)c3ccc(C(=O)Nc4cccc5c4C(=O)c4cccc(NC(=O)c6ccccc6)c4C5=O)cc3)c1C2=O)c1ccccc1`, the growth is 91.3%. The figure for `COc1ccc2nc3cc(Cl)ccc3c(Nc3cc(CN4CCCC4)c(O)c(CN4CCCC4)c3)c2n1` is -53.3% (active); for `C1CNC(C2=NCCN2)=N1` it is -26.9% (active).

On to `CCOC(=O)c1c(C)[nH]c(C(=O)CCC(=O)OC)c1C`, for which the growth is 114%.
